Publication PMC12136788
Changes are numbered by the printed parent chain. In all, about 24,000 sequences were measured (“enrichment r”: median about 0.99, highest 2% from about 3.7 on). The entries come from a sample that favours the highest values as a whole.

T1: UNK ZnF1-3 (human, UniProt Q9C0B0 31-174)
T1 sequence: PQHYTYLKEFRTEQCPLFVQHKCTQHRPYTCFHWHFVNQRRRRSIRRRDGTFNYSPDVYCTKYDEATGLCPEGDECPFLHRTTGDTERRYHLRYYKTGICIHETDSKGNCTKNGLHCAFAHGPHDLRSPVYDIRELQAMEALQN

B1: chr2:179803060:179803061:+_ENSMUSG00000039086_ENSMUST00000041126|mus_mus|FALSE|FALSE (ssRNA)
RNA: GGGAGUUCUACAGUCCGACGAUCAUGUAAAAAAAAAAAAAAUCACCCAAUUCUCACUGUAUAAAACUUGUCCUUUUCAUUUGAAAGAACGUAAUAAAGUUAUUUGGAUUCAUUAAAAAUGCAGUGUGGAUUUCAGACUUCCCUCAACAGAGGAUUGAGCAUCA
B2: chr4:109959894:109959895:-_ENSMUSG00000028546_ENSMUST00000106598|mus_mus|motif|central (ssRNA)
RNA: GGGAGUUCUACAGUCCGACGAUCGCUUCGACUCUUCUCUUAAAAUUUGCAAAGGUUUCAGAAUAUACUUAAAAAUGACGGCGGUUGUUUUAUAUAUAUAUAUAUUAAAGAUCCACAGACCACAGUGUGGAUGAUUGUAAAGUACAACAGAGGAUUGAGCAUCA
B3: chr1:60041781:60041782:+_ENSMUSG00000041040_ENSMUST00000036540|mus_hu|mus_mus_mus_hu_False|38_58 (ssRNA)
RNA: GGGAGUUCUACAGUCCGACGAUCAAGUUUACAAUAGUAAAGUAAAUGCAGUAGUGGCAAAUUUUCUUUUAUUUUCCUUCCUAAAAGAAAAUCUUUAGAUCUCAGUUCUAGUCUUGGACAUAGUGAAAGCUAUAAAUUCUGACUCAACAGAGGAUUGAGCAUCA
B4: chr18:25531195:25531196:-_ENSG00000170558_ENST00000399380|hu_mus|motif|central (ssRNA)
RNA: GGGAGUUCUACAGUCCGACGAUCCUUUUUUUUUUUUUGUGUGUAAUUUUUUUGGUACAAAUUAUGUAAAACACUUGUGCGGAGAACUUUUACCCCUCCCCAAAACGAAACAAACAAAAAGAAAAUAAAAAAAUUUAAAAAAAACAACAGAGGAUUGAGCAUCA
B5: chr4:109959894:109959895:-_ENSMUSG00000028546_ENSMUST00000106598|mus_mus|FALSE|FALSE (ssRNA)
RNA: B2 RNA with G79U, G80A, G82U, G83A
B6: chr2:23028566:23028567:+_ENSMUSG00000026775_ENSMUST00000028117|mus_mus|FALSE|FALSE (ssRNA)
RNA: GGGAGUUCUACAGUCCGACGAUCGGUCUUCUGUGUAAGAGCUUGAGCUUUGAGAAAACCCUCUGCAAAACCAGUUUUAAAUGCAUCUUGGUGAGCUUCAGGUAUGUUUUUAGUUUUCAUAAGUUUGUCCAAACUCUCAAGAUCCAACAGAGGAUUGAGCAUCA
B7: chr22:28376736:28376737:-_ENSG00000100154_ENST00000397906|hu_hu|FALSE|FALSE (ssRNA)
RNA: GGGAGUUCUACAGUCCGACGAUCAUUUUAGAAUUACCUAAAAGAUACUUACUUAUCUAAAUUCUCCAACUAAACUCAGUACUAAUACGACUUUCAGCAUUUCCUUUCUUUAUAAAAUAAAUUAAUGGUUACCCCUAACUAGAUCAACAGAGGAUUGAGCAUCA
B8: 72560208_72560328_3170_3pUTR_ENSMUSG00000056429_ENSMUST00000070524|mouse|control|control (ssRNA)
RNA: GGGAGUUCUACAGUCCGACGAUCUCCUAAAAAUUAGCGGAGAGUAUACCUAGAUAAUUUCUUUAAAAAAAAAAAAGUGGACUUCUGUGAUGAUAAAAAUGUUUUUAGUUUAUAGUGUGGAGUUUUCAGAUGAUUAGAGAAAGUCAACAGAGGAUUGAGCAUCA
B9: chr19:15271055:15271056:-_ENSG00000074181_ENST00000263388|hu_mus|motif|central (ssRNA)
RNA: GGGAGUUCUACAGUCCGACGAUCAUAUAUAUUUUGUAAAAAAUAAUAAUAAUAAUAAGUUUGUUUAAAUGAAUUUGUCUCGGUACAAAAUGUAAAAAAGAAAAAAAUAAUAACUCACUCUUGUCAGAGUGUGAGACAAUGAGACAACAGAGGAUUGAGCAUCA
B10: chr7:141450121:141450122:+_ENSG00000106028_ENST00000265304|hu_mus|hu_hu_hu_mus_True|8_98 (ssRNA)
RNA: GGGAGUUCUACAGUCCGACGAUCUCAUCCGUUCUAUUCCUUCUCUUUUGUCUGGUCACUCAGAAAUAUAAUGUUAUCAGCUAUGAUUGUUGUUGCUUGCCGCCUCACAUUGUUUUUAUCCAUGUACUCACCAUAGUCCACUUUCAACAGAGGAUUGAGCAUCA
B11: chr4:17845017:17845018:+_ENSG00000109805_ENST00000514176|hu_mus|hu_hu_hu_mus_False|48_108 (ssRNA)
RNA: GGGAGUUCUACAGUCCGACGAUCGCUUCCUAACUUAGUAUCUUCAUUAAGGAACUCUGCAAGGUUAAGUUUACUUUUCUGUAGCGCGCGGUUUUGGGCUCGUCUGGGUAAUCUCAUCUUCAUUUCUGAUGGUGGUUCAUGAUCCAACAGAGGAUUGAGCAUCA
B12: chr8:67197462:67197463:-_ENSMUSG00000031604_ENSMUST00000034015|mus_mus|FALSE|FALSE (ssRNA)
RNA: GGGAGUUCUACAGUCCGACGAUCUCCGAACUGACCAGUGUAUGUAAAAGGCUUAAAAGGCAACGUCAACUUCAGCCUCCUAUGGCAUGAAGUGGUGAGUUGUACAUUAAUACUUCCUCCAGUUCCCGAAACCUUUUGGUGAGGCAACAGAGGAUUGAGCAUCA
B13: chr5:150025729:150025730:+_ENSMUSG00000041264_ENSMUST00000121416|mus_mus|FALSE|FALSE (ssRNA)
RNA: GGGAGUUCUACAGUCCGACGAUCCACGAAGGCUCUCUUCUGAUCUUCUUUCCGAGGCUGAUUCUGUGCUGACCUGGCUGCUACUGUUUUAGAAGACGCUGUGGUUUCUCGUUUUCUCAAAUUAGAUGCCUGAGAUUUACCAGGCAACAGAGGAUUGAGCAUCA

Target: T1, UNK ZnF1-3
Assay: nsRBNS (natural sequence RNA bind-n-seq); RBNS binding buffer (assumed for nsRBNS): 25 mM Tris pH 7.5, 150 mM KCl, 3 mM MgCl2, 0.01% Triton X-100, 500 ug/ml BSA, 20 U/ml SUPERase-In, 4 C; UNK is unkempt and MSI1 is Musashi-1; names of the RNAs are library labels; protein concentration not given here; high values mean tight binding

First: B1
Second: B2
The binding signal of the first is higher: 5.86 enrichment R for the first, 3.36 enrichment R for the second.

Compared with B3, B4 is higher in binding signal: 0.462 enrichment R for the first, 3.31 enrichment R for the second.

Compared with B5, B6 is lower in binding signal: 4.13 enrichment R for the first, 1.2 enrichment R for the second.

Going from B7 to B8, the binding signal rises from 1.4 enrichment R to 8.87 enrichment R.

Going from B9 to B10, the binding signal falls from 11.3 enrichment R to 0.398 enrichment R.

First: B11
Second: B12
The binding signal of the first is lower: 0.472 enrichment R for the first, 0.838 enrichment R for the second.

In the case of B13, the binding signal is reported as 0.579 enrichment R.
